This note sets out measurements from PubChem BioAssay.

Assay [1] has as its target Nuclear receptor coactivator 3 (Homo sapiens) (UniProt Q9Y6Q9). The assay is described as follows: SRC3 coactivator transcriptional activity inhibitors, confirmation, cell-based, luminescence, quadruplicate (AID 588792).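 Note: 0% = DMSO treated cells and 100% = gossypol at 36 µM.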 To be noted: HEK293 GAL4-SRC3 luciferase reporter, at 3.6 µM, active compounds read high.
Assay [2] deals with transactivating tegument protein VP16 (Human herpesvirus 1), Gal4-VP16 luciferase reporter. In words: VP16 transactivation inhibitors, counter-screen for SRC3 inhibitor project, cell-based, luminescence, high throughput (AID 588794; in the data active = inhibition above about 30%). To be noted: mammalian cells, VP16-driven luciferase reporter luminescence; at 3.6 µM; active compounds read high. Background: A counterscreen serves to expose hits that act by an unwanted route or on another target.

Assay [3] concerns transactivating tegument protein VP16 (Human herpesvirus 1). The assay is described as follows: VP16 transactivation reporter inhibitors, counter-screen for SRC2 inhibitor project, cell-based, luminescence, single concentration (AID 652007; in the data active = inhibition above about 36%). To be noted: cell-based VP16 transactivation luciferase reporter, at 8.9 µM, active compounds read high.
Assay [4] deals with Nuclear receptor coactivator 2 (Homo sapiens) (UniProt Q15596). The assay is described as follows: SRC2 coactivator transcriptional activity inhibitors, confirmation, cell-based, luminescence, HEK293, triplicate (AID 652008;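 active = mean inhibition above 46.5%, the solvent-only control mean plus 3 SD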;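 note: 0% = DMSO-treated cells and 100% = Gossypol at 36 µM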). To be noted: HEK293 GAL4-SRC2 luciferase reporter, at 8.9 µM, active compounds read high. A general note: A reporter such as luciferase makes a cellular process visible.

Assay [5] addresses Nuclear receptor subfamily 5 group A member 2 (Homo sapiens) (UniProt O00482). The assay is described as follows: LRH-1 (NR5A2) inverse agonists, retest, confirmation, cell-based, luminescence (AID 651613; in the data active = inhibition above about 42%;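 note: HEK293T cells co-transfected with LRH-1 and StAR promoter luciferase reporter; 0% = vehicle wells and 100% = parental cells lacking receptor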). To be noted: cell-based LRH-1 luciferase reporter, inverse agonism; at 3.6 µM; active compounds read high.
The target in assay [6] is Steroidogenic factor 1 (Homo sapiens) (UniProt Q13285). The assay is described as follows: SF1 (NR5A1) inverse agonists, counter-screen for LRH-1 inverse agonist project, cell-based, luminescence, high throughput (AID 651614; in the data active = inhibition above about 44%;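 note: cells cotransfected with StAR promoter reporter and SF1 expression vector; 0% = vehicle on cells with receptor and 100% = vehicle on cells lacking receptor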). To be noted: cell-based SF1 luciferase reporter, at 3.6 µM, active compounds read high.
Assay [7] is described as follows: StAR promoter reporter inhibitors, counter-screen for LRH-1 inverse agonist project, cell-based, luminescence, high throughput (AID 651611; in the data active = inhibition above about 28%). To be noted: StAR promoter luciferase reporter counterscreen, at 3.6 µM, active compounds read high.
Assay [8] is described as follows: VP16 transactivation reporter inhibitors, counter-screen for LRH-1 inverse agonist project, cell-based, luminescence, high throughput (AID 651615; in the data active = inhibition above about 33%). To be noted: Gal4-VP16 luciferase reporter cells, at 3.6 µM, active compounds read high.
Assay [9] is described as follows: Gal4-VP16 luciferase reporter inhibitors, counter-screen for COUP-TFII antagonist project, cell-based, luminescence, HEK293 (AID 687007; in the data active = inhibition above about 13%). To be noted: at 8.5 µM, active compounds read high.
Assay [10] has as its target COUP transcription factor 2 (Homo sapiens) (UniProt P24468). In words: NR2F2 transcriptional activity inhibitors, confirmation, cell-based, luciferase reporter, HEK293, triplicate (AID 687008;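 active = mean inhibition over three repeats above a set limit taken from the earlier primary screen, cut at about 38% in these data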;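 note: 100% = cells given the luciferase reporter alone without the COUP-TF2 vector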). To be noted: HEK293 NGFI-A luciferase reporter, luminescence; at 8.5 µM; active compounds read high.

Structures are written as SMILES. A number with no mark means an inactive call. Some of the results follow. Active and inactive are the calls of the source.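 Rule for the calls, unless noted: active = mean inhibition over 43.08%, the solvent-only control mean plus 3 SD; inactive = the rest.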

Sequence of Nuclear receptor coactivator 2 (Homo sapiens) (Q15596 whole entry, looked up, the tested form may be a part): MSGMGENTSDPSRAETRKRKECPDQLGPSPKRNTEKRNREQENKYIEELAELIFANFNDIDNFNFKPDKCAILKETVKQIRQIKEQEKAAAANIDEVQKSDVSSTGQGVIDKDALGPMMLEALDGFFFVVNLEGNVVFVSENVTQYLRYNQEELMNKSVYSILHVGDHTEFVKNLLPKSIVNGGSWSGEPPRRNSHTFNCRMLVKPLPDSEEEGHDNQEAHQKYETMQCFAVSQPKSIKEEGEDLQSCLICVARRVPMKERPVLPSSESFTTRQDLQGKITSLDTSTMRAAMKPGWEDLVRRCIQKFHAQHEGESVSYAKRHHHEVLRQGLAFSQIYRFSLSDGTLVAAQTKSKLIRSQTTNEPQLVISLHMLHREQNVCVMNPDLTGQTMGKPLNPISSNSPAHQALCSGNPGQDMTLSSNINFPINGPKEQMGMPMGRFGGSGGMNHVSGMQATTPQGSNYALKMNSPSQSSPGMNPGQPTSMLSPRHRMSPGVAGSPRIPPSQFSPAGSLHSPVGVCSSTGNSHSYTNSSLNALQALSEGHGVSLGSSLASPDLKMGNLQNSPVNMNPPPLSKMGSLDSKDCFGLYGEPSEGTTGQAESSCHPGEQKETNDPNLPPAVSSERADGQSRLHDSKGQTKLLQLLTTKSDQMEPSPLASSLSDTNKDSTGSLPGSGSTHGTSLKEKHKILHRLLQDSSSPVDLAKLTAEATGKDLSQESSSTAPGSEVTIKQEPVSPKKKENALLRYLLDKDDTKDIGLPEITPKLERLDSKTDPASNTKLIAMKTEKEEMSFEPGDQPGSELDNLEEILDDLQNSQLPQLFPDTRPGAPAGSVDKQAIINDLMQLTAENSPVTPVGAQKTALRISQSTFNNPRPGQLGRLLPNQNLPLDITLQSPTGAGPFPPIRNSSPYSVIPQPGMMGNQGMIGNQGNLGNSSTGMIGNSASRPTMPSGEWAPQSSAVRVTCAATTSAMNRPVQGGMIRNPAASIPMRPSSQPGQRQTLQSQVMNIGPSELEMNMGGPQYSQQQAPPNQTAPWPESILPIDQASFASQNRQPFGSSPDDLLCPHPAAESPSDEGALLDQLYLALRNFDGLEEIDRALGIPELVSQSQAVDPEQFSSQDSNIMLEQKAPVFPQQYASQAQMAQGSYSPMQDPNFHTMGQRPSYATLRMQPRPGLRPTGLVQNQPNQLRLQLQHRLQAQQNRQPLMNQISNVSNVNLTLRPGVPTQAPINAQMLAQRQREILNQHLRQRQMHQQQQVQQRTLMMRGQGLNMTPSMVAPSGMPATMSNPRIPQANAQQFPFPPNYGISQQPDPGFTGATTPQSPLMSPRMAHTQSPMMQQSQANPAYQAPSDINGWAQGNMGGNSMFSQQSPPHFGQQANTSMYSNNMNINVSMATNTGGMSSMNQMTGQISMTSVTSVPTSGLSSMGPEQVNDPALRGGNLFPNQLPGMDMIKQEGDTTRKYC
Sequence of Nuclear receptor coactivator 3 (Homo sapiens) (Q9Y6Q9 whole entry, looked up, the tested form may be a part): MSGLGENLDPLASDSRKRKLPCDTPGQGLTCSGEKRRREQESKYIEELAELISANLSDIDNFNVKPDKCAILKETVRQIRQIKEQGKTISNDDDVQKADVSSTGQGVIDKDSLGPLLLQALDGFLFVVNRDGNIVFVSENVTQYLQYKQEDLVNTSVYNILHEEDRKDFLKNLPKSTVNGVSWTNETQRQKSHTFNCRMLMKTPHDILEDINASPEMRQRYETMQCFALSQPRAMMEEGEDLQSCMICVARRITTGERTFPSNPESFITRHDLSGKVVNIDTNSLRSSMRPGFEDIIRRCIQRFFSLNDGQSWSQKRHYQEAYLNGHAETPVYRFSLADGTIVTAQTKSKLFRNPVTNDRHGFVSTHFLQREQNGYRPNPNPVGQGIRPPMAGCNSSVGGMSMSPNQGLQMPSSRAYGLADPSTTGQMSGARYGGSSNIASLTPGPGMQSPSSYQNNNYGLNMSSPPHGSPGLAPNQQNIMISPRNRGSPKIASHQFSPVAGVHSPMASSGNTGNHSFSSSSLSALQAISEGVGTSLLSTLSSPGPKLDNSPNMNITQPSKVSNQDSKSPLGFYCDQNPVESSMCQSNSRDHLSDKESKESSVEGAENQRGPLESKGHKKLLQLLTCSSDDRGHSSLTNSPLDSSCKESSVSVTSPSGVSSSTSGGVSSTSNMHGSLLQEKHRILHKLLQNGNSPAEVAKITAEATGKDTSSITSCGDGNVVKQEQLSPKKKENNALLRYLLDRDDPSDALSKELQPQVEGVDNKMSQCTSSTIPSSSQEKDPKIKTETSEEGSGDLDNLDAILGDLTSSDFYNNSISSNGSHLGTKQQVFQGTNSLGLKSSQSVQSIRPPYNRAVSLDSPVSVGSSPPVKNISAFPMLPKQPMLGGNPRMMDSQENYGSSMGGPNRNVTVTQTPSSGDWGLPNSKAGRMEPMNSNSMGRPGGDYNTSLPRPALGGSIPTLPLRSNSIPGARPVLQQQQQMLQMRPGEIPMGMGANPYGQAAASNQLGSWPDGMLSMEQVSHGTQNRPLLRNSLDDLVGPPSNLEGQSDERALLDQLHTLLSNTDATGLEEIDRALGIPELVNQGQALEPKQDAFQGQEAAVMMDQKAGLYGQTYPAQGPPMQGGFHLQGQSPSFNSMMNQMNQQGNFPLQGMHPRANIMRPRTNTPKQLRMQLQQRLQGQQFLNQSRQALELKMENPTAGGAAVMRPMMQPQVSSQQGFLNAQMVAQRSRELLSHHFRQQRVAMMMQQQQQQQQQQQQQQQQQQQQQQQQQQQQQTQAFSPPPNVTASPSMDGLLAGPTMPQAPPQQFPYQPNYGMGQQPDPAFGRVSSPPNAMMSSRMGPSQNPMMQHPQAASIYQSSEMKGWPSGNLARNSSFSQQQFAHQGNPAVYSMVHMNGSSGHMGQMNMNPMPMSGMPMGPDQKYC
Sequence of Steroidogenic factor 1 (Homo sapiens) (Q13285 whole entry, looked up): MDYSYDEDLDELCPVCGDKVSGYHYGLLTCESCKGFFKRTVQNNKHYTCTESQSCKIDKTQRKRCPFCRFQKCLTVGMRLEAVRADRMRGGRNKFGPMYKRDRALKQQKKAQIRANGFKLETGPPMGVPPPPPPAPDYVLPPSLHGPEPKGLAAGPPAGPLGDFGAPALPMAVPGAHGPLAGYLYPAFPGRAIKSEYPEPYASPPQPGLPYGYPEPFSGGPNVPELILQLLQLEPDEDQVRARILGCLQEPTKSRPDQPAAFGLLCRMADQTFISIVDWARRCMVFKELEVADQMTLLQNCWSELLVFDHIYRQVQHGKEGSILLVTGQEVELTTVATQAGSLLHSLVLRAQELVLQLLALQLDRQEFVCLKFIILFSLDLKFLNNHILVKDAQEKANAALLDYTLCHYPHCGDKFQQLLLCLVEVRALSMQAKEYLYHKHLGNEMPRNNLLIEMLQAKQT
Sequence of Nuclear receptor subfamily 5 group A member 2 (Homo sapiens) (O00482 whole entry, looked up): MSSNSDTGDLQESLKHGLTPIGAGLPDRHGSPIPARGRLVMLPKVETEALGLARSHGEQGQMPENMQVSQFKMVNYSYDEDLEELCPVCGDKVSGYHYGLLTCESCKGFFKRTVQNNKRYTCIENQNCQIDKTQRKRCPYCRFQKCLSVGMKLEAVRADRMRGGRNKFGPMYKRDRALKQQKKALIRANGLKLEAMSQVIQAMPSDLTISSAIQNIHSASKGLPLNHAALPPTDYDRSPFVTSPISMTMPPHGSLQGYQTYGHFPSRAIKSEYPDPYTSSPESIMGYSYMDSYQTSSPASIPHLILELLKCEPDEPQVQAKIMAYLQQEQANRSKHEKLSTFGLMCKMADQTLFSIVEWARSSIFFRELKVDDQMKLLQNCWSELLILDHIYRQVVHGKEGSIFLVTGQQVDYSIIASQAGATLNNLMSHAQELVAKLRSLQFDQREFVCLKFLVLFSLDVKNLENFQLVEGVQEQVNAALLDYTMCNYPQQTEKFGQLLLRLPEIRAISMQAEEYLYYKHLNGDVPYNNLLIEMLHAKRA
Sequence of COUP transcription factor 2 (Homo sapiens) (P24468 whole entry, looked up): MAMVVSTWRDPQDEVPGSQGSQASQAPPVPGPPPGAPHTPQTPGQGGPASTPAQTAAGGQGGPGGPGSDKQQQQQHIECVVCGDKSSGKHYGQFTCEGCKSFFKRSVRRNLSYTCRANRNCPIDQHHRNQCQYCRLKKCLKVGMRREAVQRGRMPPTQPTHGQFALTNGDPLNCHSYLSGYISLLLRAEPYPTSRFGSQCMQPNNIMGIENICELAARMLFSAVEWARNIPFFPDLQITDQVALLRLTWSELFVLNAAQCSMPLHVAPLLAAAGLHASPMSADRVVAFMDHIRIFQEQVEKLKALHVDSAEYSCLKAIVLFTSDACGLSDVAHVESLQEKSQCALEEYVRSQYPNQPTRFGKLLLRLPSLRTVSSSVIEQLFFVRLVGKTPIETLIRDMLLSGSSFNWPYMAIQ

One may read the inhibition as the drop in the measured response relative to a control, in per cent. `CC(C)N(CC(=O)Nc1ccc(Cl)cc1C(F)(F)F)C(=O)CCl`: the inhibition in [1] is 44% (active); in [2], 35.6% (active); in assay [3], 25.9%; in [4], 59.2% (active).

Turning to `CCOC(=O)c1c(C)nn(-c2ccc(NC(=O)/C=C/C(=O)O)cc2)c1C`, the inhibition in assay [1] is 10.7%; in [2], -2.88%; in assay [3] it was 8.16%; in assay [4], 62.7% (active).

Regarding `CCN(CC)S(=O)(=O)c1ccc(N/N=C/c2cc(OC)ccc2O)nc1`, the inhibition is 31.4% in [1], 31% (active) in assay [2], -11% in assay [3] and 19.9% in assay [4].

Consider `O=C(/C=C\Nc1ccc2c(c1)OCO2)c1ccccn1`, for which the inhibition is 22.5% in assay [1], 14.7% in [2], 29.3% in assay [3] and 62% (active) in assay [4].

For `Cc1ccc(-n2c(-c3ccc(Cl)cc3)c[n+]3c2CCC3)cc1`, the inhibition in assay [1] was 16.1%; in [2], 21.9%; in assay [3] it was 13.4%; in assay [4], 18.6%.

In the case of `O=S(=O)(c1ccc(F)cc1)c1snnc1-c1ccccc1`, the inhibition in assay [1] is 29%; in assay [2], 8.39%; in [3], 27.8%; in assay [4], 28.7%.

For `CCOc1ccc(CC(=O)Nc2ccc(NC(=O)c3ccco3)cc2)cc1OCC`, the inhibition in assay [1] is 64% (active); in assay [2] it was -14.3%; in [3], 7.03%; in assay [4] it was 41.9%.

For `O=C(NCCCn1ccnc1)c1ccc(N2CCCCCC2)c([N+](=O)[O-])c1`, the inhibition is 50.3% (active) in assay [1], -23.6% in assay [2], 26.9% in [3] and 54.3% (active) in assay [4].

In the case of `Nc1ccc(-c2nc3ccc(C(=O)O)cc3s2)cc1`, the inhibition is -24% in assay [1], -26.4% in [2], 40.2% (active) in [3] and 60.6% (active) in [4].

Consider `C=C(C(=O)c1ccccc1)C(C)C(=C)C(=O)c1ccccc1`, for which the inhibition in [1] is 44.4% (active); in assay [2], 33.4% (active); in assay [3] it was 53.9% (active); in [4] it was 51.8% (active).

As to `COc1ccc(C(=O)C(CCC(CNC(C)(C)C)C(=O)c2ccc(OC)cc2)CNC(C)(C)C)cc1` (stereo not drawn), the inhibition in assay [1] is -9.42%; in [2], 4.54%; in assay [3], 10.4%; in [4] it was 20.1%.

On to `CCN(CC)c1ccc(-n2c(C)c(C(C)=O)c(C(C)=O)c2C)cc1`, for which the inhibition in assay [1] was 4.48%; in assay [2], 25.7%; in assay [3], -2.52%; in assay [4] it was 11.8%.

On to `CC(C)(C)C(=O)Nc1ccc(C(=O)N/N=C/c2ccccc2OC(=O)c2ccc(Cl)cc2)cc1`, for which the inhibition in assay [1] was 27.4%; in assay [2], 7.22%; in [3] it was 6.84%; in [4] it was 35.1%.

On to `O=C1Cc2c([nH]c3ccc([N+](=O)[O-])cc23)-c2ccccc2N1`, for which the inhibition in assay [1] was 91.9% (active); in assay [2], 88.9% (active); in assay [3], 23.5%; in assay [4], 51% (active).

Consider `CC(C)C(=O)NC(c1ccco1)c1ccc2cccnc2c1O` (stereo not drawn), for which the inhibition in assay [1] is 32.7%; in [2], 20.6%; in [3], -13.3%; in assay [4], 8.96%.

Turning to `COc1ccc(Cc2nnc(N/N=C/c3ccc(O)cc3)[nH]c2=O)cc1OC`, the inhibition in [1] is 84.4% (active); in [2], 81% (active); in [3], 33.1%; in assay [4], 50.5% (active).

As for `Cc1cc2nccc(-c3ccncc3)n2n1`, the inhibition in assay [1] was 38.2%; in [2] it was 22.4%; in [3] it was 3.85%; in assay [4], 33.4%.

`CC[C@@]1(O)C(=O)OCc2c1cc1n(c2=O)Cc2cc3c(CN(C)C)c(O)ccc3nc2-1`: the inhibition in assay [1] was 89.8% (active); in assay [2], 53.2% (active); in assay [5], 99.7% (active); in assay [6], 85.7% (active); in assay [3], 32.9%; in assay [4], 46%.

As to `O=C(O)CCn1c(O)c(C=C2N=c3ccccc3=N2)sc1=S`, the inhibition in assay [1] was 12.5%; in assay [2], 13.2%; in [3], 34.1%; in [4] it was 72.1% (active).

With `CC[n+]1cc(C)ccc1/C=C/c1ccc(N(C)C)cc1`, the inhibition in assay [1] was 45.1% (active); in [2], 58.8% (active); in assay [7] it was 57% (active); in assay [5] it was 91.7% (active); in assay [6], 85.7% (active); in assay [8], 80% (active). For the same compound, the inhibition in assay [9] is -0.96%; in assay [10], 62.6% (active).

Regarding `CCOc1cc(/C=C/C(=O)c2ccc(C)cc2)ccc1OCC(=O)N(C)C`, the inhibition in assay [1] was 24.8%; in assay [2], 25.1%; in assay [3] it was 16.4%; in [4] it was 31.6%.

Regarding `Cc1ccc(-n2nc3c(=O)n(C(C)C(=O)NCCC4=CCCCC4)nc(C)c3c2C)cc1` (stereo not drawn), the inhibition is 22.9% in [1], 47.1% (active) in assay [2], 3.1% in assay [3] and 29.1% in [4].

With `CCOc1cc(/C=C2\COc3ccccc3C2=O)ccc1OCC(=O)N(C)C`, the inhibition in [1] is 17.5%; in assay [2], 28.5%; in assay [3] it was 32.2%; in assay [4], 27.8%.
